In ChEMBL document CHEMBL1201862, “PubChem BioAssay data set” (2004) one finds GI50 data, which are given here for 6 substances.

Out of some 44,000 sequences screened, about 2,900 (6.6%) were called active. Rule as the data show it: active = GI50 up to about 1.1 µM and inactive = higher. Not all results are given here. Potency and affinity values are given separately.

The assay deals with NCI/ADR-RES.
For CISPLATIN, CHEMBL11359, it took 4.93 µM to inhibit growth by half (GI50).
For “[Bis(aminomethyl)tetramethylenesilane]dichloropaltinum(II), CHEMBL2146205”, the GI50 (usually the concentration giving 50% growth inhibition) stood at 5.22 µM.
As for “[Bis(aminomethyl)tetramethylenesilane]tetrachloropaltinum(IV), CHEMBL2146189”, the figure is 5.69 µM; as for “[Bis(aminomethyl)pentamethylenesilane]tetrachloropaltinum(IV), CHEMBL2146204”, 1.91 µM.
Then “[Bis(aminomethyl)pentamethylenesilane]dichloropaltinum(II), CHEMBL2146202”, with 14.3 µM; and “[Bis(aminomethyl)dimethylsilane]tetrachloroplatinum(IV), CHEMBL2146190”, with 15 µM.
